The supplement of paper PMC11732987, “Enantioselective OTUD7B fragment discovery through chemoproteomics screening and high-throughput optimisation” (Communications Chemistry, 2025)

How the values were obtained:
Experiment in all cases: log2 ratio of Biotin-Ahx-Ub-VS probe labelling (fragment/DMSO); higher = less target engagement (more negative = stronger competition), active = hit call of the paper (q ≤ 0.05, log2 ratio ≤ -1)
Conditions in all cases: compound concentration: 200 uM; treatment time: 3 h
[1] = target: T1, USP19 (UniProt O94966)
T1 sequence (whole entry): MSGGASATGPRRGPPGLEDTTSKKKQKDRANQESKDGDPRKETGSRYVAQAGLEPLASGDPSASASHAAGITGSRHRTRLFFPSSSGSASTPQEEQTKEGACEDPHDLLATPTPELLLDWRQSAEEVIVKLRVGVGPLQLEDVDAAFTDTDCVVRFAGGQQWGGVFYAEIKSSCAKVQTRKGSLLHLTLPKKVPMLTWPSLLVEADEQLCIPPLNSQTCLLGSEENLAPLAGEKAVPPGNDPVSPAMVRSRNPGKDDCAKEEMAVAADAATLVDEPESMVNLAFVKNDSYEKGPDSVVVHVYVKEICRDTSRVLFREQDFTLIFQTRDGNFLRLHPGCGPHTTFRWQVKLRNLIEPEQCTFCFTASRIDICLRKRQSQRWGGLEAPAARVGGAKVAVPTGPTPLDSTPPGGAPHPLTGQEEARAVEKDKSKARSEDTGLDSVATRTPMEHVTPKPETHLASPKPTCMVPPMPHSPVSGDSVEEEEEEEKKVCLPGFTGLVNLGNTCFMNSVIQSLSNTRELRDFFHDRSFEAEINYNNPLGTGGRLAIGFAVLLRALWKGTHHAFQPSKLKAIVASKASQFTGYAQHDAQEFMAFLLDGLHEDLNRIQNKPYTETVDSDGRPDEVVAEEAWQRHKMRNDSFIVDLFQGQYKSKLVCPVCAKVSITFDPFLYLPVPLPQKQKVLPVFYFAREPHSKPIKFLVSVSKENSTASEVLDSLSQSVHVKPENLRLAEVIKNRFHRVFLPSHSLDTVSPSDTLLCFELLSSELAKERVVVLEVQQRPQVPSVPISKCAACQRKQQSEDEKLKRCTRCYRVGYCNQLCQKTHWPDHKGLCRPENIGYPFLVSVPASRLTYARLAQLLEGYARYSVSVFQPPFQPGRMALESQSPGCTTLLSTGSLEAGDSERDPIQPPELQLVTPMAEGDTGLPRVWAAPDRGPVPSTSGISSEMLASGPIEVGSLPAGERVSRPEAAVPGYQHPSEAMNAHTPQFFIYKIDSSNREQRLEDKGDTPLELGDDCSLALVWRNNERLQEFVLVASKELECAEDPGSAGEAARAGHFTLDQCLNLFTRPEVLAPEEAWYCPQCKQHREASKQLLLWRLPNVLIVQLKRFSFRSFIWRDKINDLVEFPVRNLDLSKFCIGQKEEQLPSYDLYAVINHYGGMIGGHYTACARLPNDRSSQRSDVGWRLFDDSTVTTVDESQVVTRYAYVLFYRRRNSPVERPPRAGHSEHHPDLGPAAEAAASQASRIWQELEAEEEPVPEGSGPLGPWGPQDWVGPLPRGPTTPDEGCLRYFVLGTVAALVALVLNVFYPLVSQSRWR
Procedure, shortened: (§1)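 The table lists average log2 ratios of fragment over vehicle, from an unpaired t-test on global-median-normalised Spectronaut label-free quantities. Proteins with ≥2 unique peptides were used. Samples were HEK293T lysate (495 µg) treated in triplicate with fragment at 200 µM or vehicle for 3 h, then with Biotin-Ahx-Ub-VS (0.5 µM final) for 1 h, with labelled DUBs NeutrAvidin-enriched and run by diaPASEF LC-MS/MS.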

[2] = target: T2, USP22 (UniProt Q9UPT9)
T2 sequence (whole entry): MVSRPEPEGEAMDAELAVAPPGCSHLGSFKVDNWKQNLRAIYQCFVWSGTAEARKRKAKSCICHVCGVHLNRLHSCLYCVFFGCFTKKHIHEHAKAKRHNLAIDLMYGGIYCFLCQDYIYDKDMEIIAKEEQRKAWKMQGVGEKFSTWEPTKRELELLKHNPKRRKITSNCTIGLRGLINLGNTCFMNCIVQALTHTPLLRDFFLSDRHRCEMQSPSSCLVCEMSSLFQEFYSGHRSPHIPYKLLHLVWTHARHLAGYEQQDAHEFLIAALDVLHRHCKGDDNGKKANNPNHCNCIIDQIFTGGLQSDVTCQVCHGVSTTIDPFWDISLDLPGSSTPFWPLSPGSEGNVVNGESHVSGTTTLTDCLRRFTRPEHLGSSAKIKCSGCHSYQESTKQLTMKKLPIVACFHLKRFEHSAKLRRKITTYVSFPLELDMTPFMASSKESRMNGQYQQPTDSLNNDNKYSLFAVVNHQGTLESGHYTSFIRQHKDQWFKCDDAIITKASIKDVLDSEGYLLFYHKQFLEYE
Procedure, shortened: as §1

[3] = target: USP24 (UniProt Q9UPU5)
USP24, sequence (Q9UPU5 whole entry): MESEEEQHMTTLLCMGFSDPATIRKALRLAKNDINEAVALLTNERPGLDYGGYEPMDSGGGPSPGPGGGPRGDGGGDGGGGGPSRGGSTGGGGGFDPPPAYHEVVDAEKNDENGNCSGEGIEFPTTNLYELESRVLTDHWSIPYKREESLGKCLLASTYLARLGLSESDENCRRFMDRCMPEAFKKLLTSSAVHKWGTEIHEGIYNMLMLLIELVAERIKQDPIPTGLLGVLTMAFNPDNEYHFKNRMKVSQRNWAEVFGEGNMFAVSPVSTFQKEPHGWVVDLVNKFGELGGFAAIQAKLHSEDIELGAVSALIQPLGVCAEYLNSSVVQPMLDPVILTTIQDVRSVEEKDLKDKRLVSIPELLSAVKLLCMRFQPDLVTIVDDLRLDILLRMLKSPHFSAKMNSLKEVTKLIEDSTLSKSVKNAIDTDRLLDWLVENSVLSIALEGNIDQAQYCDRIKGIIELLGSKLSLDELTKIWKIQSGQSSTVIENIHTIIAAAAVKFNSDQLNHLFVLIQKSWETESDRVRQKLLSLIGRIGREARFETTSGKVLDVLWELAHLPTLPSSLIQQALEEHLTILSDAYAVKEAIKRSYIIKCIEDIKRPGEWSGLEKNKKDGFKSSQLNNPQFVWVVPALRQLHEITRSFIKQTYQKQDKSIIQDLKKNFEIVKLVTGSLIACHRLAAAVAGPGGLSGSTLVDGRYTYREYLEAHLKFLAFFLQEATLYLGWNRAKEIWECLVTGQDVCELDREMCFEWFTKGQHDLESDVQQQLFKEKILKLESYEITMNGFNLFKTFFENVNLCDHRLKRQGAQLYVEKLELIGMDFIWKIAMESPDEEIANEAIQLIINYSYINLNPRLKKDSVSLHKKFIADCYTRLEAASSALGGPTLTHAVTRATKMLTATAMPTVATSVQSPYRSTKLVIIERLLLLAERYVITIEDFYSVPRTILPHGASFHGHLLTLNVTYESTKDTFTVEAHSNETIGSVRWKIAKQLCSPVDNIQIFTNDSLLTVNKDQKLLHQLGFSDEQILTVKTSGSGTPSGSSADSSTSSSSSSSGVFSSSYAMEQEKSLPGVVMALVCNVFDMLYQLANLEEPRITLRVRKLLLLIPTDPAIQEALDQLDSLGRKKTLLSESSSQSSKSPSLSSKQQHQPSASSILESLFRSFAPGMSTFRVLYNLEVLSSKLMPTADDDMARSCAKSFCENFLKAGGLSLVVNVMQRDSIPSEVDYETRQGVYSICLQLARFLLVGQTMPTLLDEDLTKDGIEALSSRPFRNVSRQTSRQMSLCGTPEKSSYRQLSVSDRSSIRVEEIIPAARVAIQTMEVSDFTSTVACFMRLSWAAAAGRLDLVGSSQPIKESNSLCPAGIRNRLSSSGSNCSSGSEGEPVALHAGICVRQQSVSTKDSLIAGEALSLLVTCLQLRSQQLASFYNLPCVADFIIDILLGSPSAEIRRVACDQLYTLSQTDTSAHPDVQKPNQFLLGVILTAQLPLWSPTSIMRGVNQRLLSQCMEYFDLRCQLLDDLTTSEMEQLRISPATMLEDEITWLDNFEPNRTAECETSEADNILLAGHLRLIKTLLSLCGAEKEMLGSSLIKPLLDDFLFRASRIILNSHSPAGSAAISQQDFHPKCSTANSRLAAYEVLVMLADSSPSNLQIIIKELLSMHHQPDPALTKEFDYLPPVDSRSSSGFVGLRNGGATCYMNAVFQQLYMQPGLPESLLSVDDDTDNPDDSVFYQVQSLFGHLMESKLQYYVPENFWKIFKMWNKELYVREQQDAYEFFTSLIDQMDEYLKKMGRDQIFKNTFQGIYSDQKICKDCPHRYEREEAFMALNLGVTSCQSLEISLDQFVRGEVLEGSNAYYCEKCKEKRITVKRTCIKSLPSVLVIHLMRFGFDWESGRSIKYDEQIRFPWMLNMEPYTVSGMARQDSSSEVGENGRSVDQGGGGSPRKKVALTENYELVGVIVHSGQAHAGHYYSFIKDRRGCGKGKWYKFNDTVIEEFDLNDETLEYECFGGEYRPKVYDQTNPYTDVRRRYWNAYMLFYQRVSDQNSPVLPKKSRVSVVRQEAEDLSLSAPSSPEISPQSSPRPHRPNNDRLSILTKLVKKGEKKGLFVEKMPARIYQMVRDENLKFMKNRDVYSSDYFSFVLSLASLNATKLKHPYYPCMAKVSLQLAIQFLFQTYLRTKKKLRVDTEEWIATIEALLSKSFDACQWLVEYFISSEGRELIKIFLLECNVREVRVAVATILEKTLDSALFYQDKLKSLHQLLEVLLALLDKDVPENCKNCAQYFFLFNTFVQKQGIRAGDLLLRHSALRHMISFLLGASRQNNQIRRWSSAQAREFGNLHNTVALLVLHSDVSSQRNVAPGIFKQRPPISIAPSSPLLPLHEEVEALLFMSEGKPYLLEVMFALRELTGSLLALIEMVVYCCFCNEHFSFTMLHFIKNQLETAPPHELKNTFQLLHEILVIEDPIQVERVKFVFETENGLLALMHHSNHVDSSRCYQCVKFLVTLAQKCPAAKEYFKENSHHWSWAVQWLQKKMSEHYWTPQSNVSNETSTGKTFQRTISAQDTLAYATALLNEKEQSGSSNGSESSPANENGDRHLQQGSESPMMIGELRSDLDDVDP
Procedure, shortened: as §1

[4] = target: T3, USP25 (UniProt Q9UHP3)
T3 sequence (whole entry): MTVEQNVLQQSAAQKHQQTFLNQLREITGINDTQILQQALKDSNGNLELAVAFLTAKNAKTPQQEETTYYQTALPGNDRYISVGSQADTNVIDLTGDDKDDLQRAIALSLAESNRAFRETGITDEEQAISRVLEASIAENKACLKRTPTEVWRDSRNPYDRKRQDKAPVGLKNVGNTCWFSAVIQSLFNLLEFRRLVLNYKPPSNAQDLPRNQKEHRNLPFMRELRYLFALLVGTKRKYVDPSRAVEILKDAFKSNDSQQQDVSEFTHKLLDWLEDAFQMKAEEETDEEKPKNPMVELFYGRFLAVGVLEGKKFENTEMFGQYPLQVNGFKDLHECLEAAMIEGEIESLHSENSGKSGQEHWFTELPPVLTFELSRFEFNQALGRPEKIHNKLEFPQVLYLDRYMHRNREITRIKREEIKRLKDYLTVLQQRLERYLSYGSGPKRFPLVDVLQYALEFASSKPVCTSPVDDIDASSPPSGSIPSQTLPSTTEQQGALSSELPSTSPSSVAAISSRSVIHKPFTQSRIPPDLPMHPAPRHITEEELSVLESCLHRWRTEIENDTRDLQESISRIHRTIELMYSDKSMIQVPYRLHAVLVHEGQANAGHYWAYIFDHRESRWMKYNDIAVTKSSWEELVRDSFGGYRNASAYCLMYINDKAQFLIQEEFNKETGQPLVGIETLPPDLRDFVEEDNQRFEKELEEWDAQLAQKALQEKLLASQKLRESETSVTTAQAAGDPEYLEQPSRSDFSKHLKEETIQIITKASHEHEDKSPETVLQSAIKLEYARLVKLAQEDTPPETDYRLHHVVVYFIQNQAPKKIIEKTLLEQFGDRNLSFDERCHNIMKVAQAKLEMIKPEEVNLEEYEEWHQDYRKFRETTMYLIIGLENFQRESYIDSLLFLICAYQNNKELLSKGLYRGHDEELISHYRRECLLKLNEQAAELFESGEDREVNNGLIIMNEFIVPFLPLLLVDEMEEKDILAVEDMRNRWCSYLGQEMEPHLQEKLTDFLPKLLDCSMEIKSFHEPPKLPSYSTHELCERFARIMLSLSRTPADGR
Procedure, shortened: as §1

[5] = target: T4, USP28 (UniProt Q96RU2)
T4 sequence (whole entry): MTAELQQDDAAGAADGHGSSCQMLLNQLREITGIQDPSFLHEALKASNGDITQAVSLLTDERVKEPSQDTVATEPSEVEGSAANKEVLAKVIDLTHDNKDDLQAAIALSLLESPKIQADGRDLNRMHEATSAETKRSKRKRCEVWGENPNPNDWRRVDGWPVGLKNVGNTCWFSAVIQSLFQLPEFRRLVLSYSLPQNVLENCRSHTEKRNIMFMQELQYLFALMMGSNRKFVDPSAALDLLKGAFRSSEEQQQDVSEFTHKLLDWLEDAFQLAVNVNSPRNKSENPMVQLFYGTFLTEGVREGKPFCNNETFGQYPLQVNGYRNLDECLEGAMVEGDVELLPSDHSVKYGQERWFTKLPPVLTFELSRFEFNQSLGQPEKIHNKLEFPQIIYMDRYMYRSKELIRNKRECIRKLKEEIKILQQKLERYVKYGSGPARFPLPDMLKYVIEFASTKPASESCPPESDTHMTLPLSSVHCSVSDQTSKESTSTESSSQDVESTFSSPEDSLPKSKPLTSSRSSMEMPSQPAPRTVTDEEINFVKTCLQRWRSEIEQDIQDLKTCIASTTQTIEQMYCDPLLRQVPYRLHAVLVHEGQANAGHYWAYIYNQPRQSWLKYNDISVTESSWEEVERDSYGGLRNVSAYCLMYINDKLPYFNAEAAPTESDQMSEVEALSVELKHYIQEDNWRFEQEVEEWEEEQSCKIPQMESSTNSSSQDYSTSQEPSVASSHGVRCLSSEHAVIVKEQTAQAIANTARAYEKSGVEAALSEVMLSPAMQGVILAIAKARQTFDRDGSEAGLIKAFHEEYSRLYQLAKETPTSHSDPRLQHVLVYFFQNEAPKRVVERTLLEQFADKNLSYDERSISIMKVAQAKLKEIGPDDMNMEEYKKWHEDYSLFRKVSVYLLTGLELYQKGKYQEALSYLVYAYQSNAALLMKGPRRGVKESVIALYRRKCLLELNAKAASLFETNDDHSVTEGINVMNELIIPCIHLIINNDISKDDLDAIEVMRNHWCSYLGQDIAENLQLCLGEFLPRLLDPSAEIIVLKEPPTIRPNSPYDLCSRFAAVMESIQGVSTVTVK
Procedure, shortened: as §1

Measured: log2 ratio of Biotin-Ahx-Ub-VS probe labelling

Cl.O=C(CN1CCN(C(=O)CCl)CC1)Nc1ccc(F)cc1
inactive: [1] -0.172 | [2] 0.179 | [3] -0.098 | [4] 0.0867 | [5] 0.0845
